Screening data: PubChem, National Center for Advancing Translational Sciences (NCATS)
FBPA Giardia inh: Giardia lamblia aldolase inhibition; A8B2U2; purified Giardia FBPA; Potency, µM (series often up to 59.6 µM), for the others: at the top dose activity, negative = inhibition, usual class: inhibitors; 290,000 tested, 0.71% active; AID 2451; note: potency is the fitted concentration of half-maximal effect; nearly all actives have a fitted effect of over 55% in size
Target sequence (A8B2U2 whole entry, looked up): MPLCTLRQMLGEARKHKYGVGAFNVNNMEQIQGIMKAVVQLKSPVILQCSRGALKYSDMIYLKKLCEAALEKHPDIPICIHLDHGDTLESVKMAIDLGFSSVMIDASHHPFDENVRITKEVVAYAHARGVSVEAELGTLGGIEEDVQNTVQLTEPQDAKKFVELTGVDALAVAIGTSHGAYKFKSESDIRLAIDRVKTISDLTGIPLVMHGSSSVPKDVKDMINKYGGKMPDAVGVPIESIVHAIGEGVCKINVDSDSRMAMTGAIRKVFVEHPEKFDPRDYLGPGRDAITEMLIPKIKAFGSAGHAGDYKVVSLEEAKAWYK
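40 nM FBPA preincubated 10 min at RT with compound (up to 57.5 uM final), then substrate plus GAPDH/TPI/NAD/arsenate coupling and diaphorase/resazurin added. Fluorescence read after 20 min at RT, 525/598 nm.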
HCV inhibitor: inhibitors of hepatitis C virus infection | Huh7.5.1 HCVcc-Cre infection, luciferase reporter, 44 h | Potency, µM (top dose mostly 41.8 µM), for the others: top-dose activity change, negative = inhibition, hits mostly inhibitors | 340,000 tested, 3.4% active | AID 651820; note: potency is the fitted concentration of half-maximal effect
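Infectious HCV cell culture screen: compound-treated cells (1,000/well, pre-plated 4 h) are infected with HCVcc-Cre at roughly 0.5 moi and grown 44 h. Infection is quantified by luciferase signal after 15 min substrate incubation at room temperature.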
HCMV inh: blocks human cytomegalovirus replication; HFF cells, HCMV-luciferase reporter, 72 h; stronger effect = lower value; activity change, negative = inhibition, % at 57.5 µM; AID 1259415; 410,000 tested, 4.5% active; in the data active = activity change below about -60%; inconclusive = no clear call, values can overlap the other calls; inactive = above about -39%
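Steps: HFFs plated, 16 h 37C; compounds added; HCMV-luciferase added to MOI 1 PFU/cell; 72 h 37C; OneGlo reagent, 5 min room temperature; luminescence read, normalized to controls.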
MARV entry inh: blocks Marburg virus binding to or entry into cells; Potency, µM (titrated, usually from 37.8 µM), inactives show at the highest dose activity change, negative = inhibition, actives largely listed as inhibitors; Marburg virus pseudotyped entry inhibition, cell reporter; AID 540276; 300,000 tested, 1.8% active; calls by dose curve; tested in HEK293 cells; note: potency is the fitted concentration of half-maximal effect
Lassa entry inh: blocks Lassa virus binding to or entry into cells | Potency, µM (doses to about 37.9 µM), without a hit: top-dose activity change, negative = inhibition, most hits filed as inhibitors | AID 540256 | Lassa virus pseudotype entry inhibition, cell reporter | 300,000 tested, 1.2% active; calls by dose curve; tested in HEK293 cells; note: potency is the fitted concentration of half-maximal effect; nearly all actives have a fitted effect of over 50% in size
FMDV antiviral: blocks foot and mouth disease virus. FMDV antiviral cell-based qHTS. Potency, µM (series often up to 57.9 µM), without a hit: at the top dose activity change, negative = inhibition, actives largely listed as inhibitors. 410,000 tested, 1.2% active; calls by dose curve; tested in HEK293T cells; note: read-out not given here; potency is the fitted concentration of half-maximal effect; nearly all actives have a fitted effect of over 45% in size
The depositor's hits bear a star; ? = inconclusive; nt = no result given; + = active, no number; ! = not active in a repeat; [ ] = remark or other dose. This is a sample that favours compounds with a hit; in the whole collection about 8.3% have one here. Unless noted, calls come from the whole dose curve; as a rule, active = well fitted curve in the direction sought with a large enough effect; inconclusive = small, poorly fitted or top-dose-only effect, or another doubt; inactive = no such curve, though single readings can be large; an effect the other way counts as inactive or inconclusive. % is set by controls: 0 for no effect and ±100 for the full control effect.

SMILES	FBPA Giardia inh	HCV inhibitor	HCMV inh	MARV entry inh	Lassa entry inh	FMDV antiviral
Cc1ccc(CNC(=O)c2ccc(N3Cc4ccccc4Oc4ncccc43)s2)cc1	nt	nt	-4	-12%[46.1 µM]	?	-22%
CCc1c(C)nc2nncn2c1Nc1cccc(C)c1	nt	nt	-40	1%[46.1 µM]	-7%[46.1 µM]	-7%
CCn1c(SCC(=O)c2ccccc2)nnc1-c1cnccn1	?	-18%	16	?	14%	46%
Cc1oc(CSCC2CCCO2)cc1C(=O)O (centres undefined)	-5%	12%	50	?	0%	18%
Cc1ccc(NC(=O)Cc2ccc(-n3c(C)nc4cccnc43)cc2)cc1C	nt	nt	+	nt	?	?
COc1cc(/C=N/N=C(N)N)ccc1OCc1ccc(Cl)cc1	-2%	13µM*	-102*	18µM*	?	-45%
COc1ccc(N2CCN(c3ccc(-c4nc(-c5ccccc5)no4)cc3[N+](=O)[O-])CC2)cc1	nt	nt	-10	4%[46.1 µM]	-2%[46.1 µM]	-10%
COc1ccc(-c2csc(NC(=O)C3CCN(C(=O)c4ccc(F)cc4)CC3)n2)cc1OC	4%	nt	nt	?	16µM*	35µM*
COc1cccc(NC(=O)Nc2nc(-c3ccc(OC)c(OC)c3)cs2)c1	-3%	2.8µM*	-99*	?	?	25µM*
COC(=O)C1=C(C)N(Cc2cccnc2)C(=O)/C1=C\c1sccc1C	5%	11µM*	115	7%[46.1 µM]	-3%[46.1 µM]	-12%
Cc1cc(-c2nc3ccccc3s2)ccc1N	nt	-17%	-3	?	3.5µM*	-73%
Cc1ccccc1C(=O)N1CCN(c2ccc(NC(=O)c3ccco3)cc2)CC1	12%	-3%	-16	?	-37%[46.1 µM]	25%
Cc1ccc(-c2nn(-c3cc(Cl)ccc3[N+](=O)[O-])c(=O)c3ccccc23)cc1C	-4%	-16%	?	?	?	-3%
COc1ccc(SCC(Cc2ccccc2)N2CCN(CC(C)C)CCC2=O)cc1 (centres undefined)	-3%	nt	nt	nt	nt	nt
COc1ccccc1-c1cc(C(F)(F)F)nc(S(=O)(=O)CCCC(=O)Nc2ccc(F)c(Cl)c2)n1	nt	nt	10	24%[46.1 µM]	4%[46.1 µM]	0%
O=C(Nc1ccc(N2CCCCC2)cc1)c1ccccn1	-2%	-18%	nt	0.46µM*	0.52µM*	2.8µM*
Cc1ccc(NC(=S)NC2CCN(Cc3ccccc3)CC2)cc1C	3%	11µM*	?	nt	nt	0%
NC(=S)NN=C1c2ccccc2-c2c(F)c(F)c(F)c(F)c21	nt	?	-27	?	?	?
c1ccc(-n2ncc3c(N4CCCCC4)ncnc32)cc1	-2%	-18%	-37	nt	nt	-86%
CCCCOC(=O)c1ccc(NC(=O)CSc2nc3c(c(=O)[nH]2)CCCC3)cc1	nt	nt	-7	9%[46.1 µM]	-16%[46.1 µM]	-14%
Nc1ncnc2oc(-c3ccco3)c(-c3ccco3)c12	?	11µM*	-39	?	-14%	nt
Cc1ccc2nc(N(CCCN(C)C)C(=O)c3ccc(Br)s3)sc2c1	5%	10µM*	0	?	?	-20%
O=C1C=CC(O)C2(CO)OC12 (centres undefined)	nt	nt	-19	nt	nt	28µM*
Cc1nc2c(OCc3ccc(C#N)cc3)cccn2c1N(C)Cc1cccs1	nt	nt	-12	nt	nt	28µM*
COc1ccc(CN2C(=O)CSCC2=O)cc1OC	1%	25%	-8	nt	nt	-12%
SMILES	FBPA Giardia inh	HCV inhibitor	HCMV inh	MARV entry inh	Lassa entry inh	FMDV antiviral
CN(C)S(=O)(=O)c1ccc(Nc2nc(C3CC3)nc3c2nnn3Cc2ccccc2Cl)cc1	-1%	?	-79*	-34%	?	5µM*
COc1cc2ccccc2cc1C(=O)Nc1cc(C)ccn1	nt	13µM*	85	?	-4%[46.1 µM]	3%
OCCN1CCOCCOc2ccccc2OCCOCC1	-3%	5%	-16	nt	nt	1%
COC(=O)C1=C(c2cccc(OCc3ccccc3)c2)C[C@@H]2CC[C@H]1N2C(=O)NC1CCN(Cc2ccccc2)CC1	nt	10µM*	7	nt	nt	?
CC12CCC(=O)C=C1CCC1C2CCC2(C)C(O)(C(=O)CO)CCC12O (centres undefined)	nt	24%	-65*	-28%	-12%	-8%
COc1cccc(Cn2c(=O)c(-c3cccc(Cl)c3)nc3cncnc32)c1	-14%	nt	nt	nt	nt	-20%
O=C(CCCn1c(=S)[nH]c2cc3c(cc2c1=O)OCO3)N1CCN(c2ccc(Cl)cc2)CC1	9%	13µM*	-86*	?	?	?
COc1cc(C(=O)Oc2ccccc2/C=N/NC(=O)c2ccc(C)c(Cl)c2)cc(OC)c1OC	4%	?	-104*	?	?	9%
CCOc1ccc(Cn2ccnc2)cc1[N+](=O)[O-]	2%	3%	25	?	-6%	1%
Cc1ccc(CN2CCCn3nc(C(=O)NCCc4ccc(Cl)cc4)cc3C2=O)cc1	nt	nt	-12	nt	1%[46.1 µM]	-16%
COC(=O)c1cc(Nc2nc3ccccc3nc2NS(=O)(=O)c2ccc(C)cc2)ccc1Cl	nt	nt	-106*	?	10%[46.1 µM]	-4%
CCN(CC)CCCCC1CCN(CC(=O)N2c3ccccc3C(=O)Nc3cccnc32)CC1	5%	nt	nt	nt	nt	-20%
Oc1ccc(/C=N/Nc2ccnc3cc(Cl)ccc23)cc1O	-8%	?	-60*	nt	nt	-3%
O=C(CSc1ccccc1Cl)N1CCC(c2nc3ccccc3s2)CC1	-3%	?	2	-15%	2%	35µM*
CN(C)CCCN(C(=O)c1sc2ccccc2c1Cl)c1nc2c(F)cccc2s1	9%	-14%	-26	-1%	23%	0%
C#CCCC[C@@H](/C=C/C(=O)OCC)NC(=O)C(F)(F)F	nt	nt	0	nt	nt	nt
Oc1ccc(NCc2cccc(OCc3ccc(F)cc3)c2)cc1	18µM*	6%	-39	nt	nt	4%
Cc1ccc(C#N)c(SCc2nnc(-c3ccc(Cl)cc3)o2)n1	3%	1%	-91*	2.1µM*	?	20µM*
COc1ccc(CCN(C)CCc2ccc(OC)c(OC)c2)cc1OC	-3%	-21%	-7	5µM*!	-22%	-18%
Cc1oc2ncn(C)c(=O)c2c1C(=O)N(C)c1ccccc1F	nt	nt	0	nt	?	4%
CC(C)n1c(O)c(/C=C2\C=NN=C2c2ccccc2)sc1=S	-11%	-42%	?	11µM*	?	?
N#Cc1ccc2c(c1)C[C@]1(CCCCN3C(=O)c4ccccc4C3=O)Oc3c(c(=O)oc4ccc(F)cc34)[C@@H]2O1	nt	nt	nt	-26%[14.2 µM]	nt	nt
CCCCn1cc(C(=O)c2cc(Br)ccc2O)cc(C#N)c1=O	2%	11µM*	-6	?	?	?
COC(=O)[C@@]1(Cc2ccccc2)[C@H]2c3cc(C(=O)N4CCCC4)n(CCO)c3C[C@H]2CN1C(=O)c1ccccc1	-2%	nt	nt	nt	nt	nt
Cc1ccc(-n2sc3ccccc3c2=O)cc1S(=O)(=O)N1CCCCC1	?	?	-19	nt	nt	5%
